Shown are actives, neighbours in structure and some others; about 4.1% of the full set was active somewhere.
FAS TE block: FAS thioesterase (human) inhibition | recombinant FAS-TE, OMFH fluorogenic substrate, fluorescence endpoint | inhibition, % at 15 µM | hit rate 0.67% among 360,000 | AID 602261;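 active = compounds whose normalised, plate-corrected inhibition of enzyme fluorescence in the single-dose primary screen is 50% or more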
pCIP destab: lowers stability of the mouse p/CIP coactivator protein; Q05BA5; hit rate 0.01% among 290,000; F442A p/CIP-EGFP cells, EGFP fluorescence, 16 h; decrease of EGFP signal, % at 10 µM;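 active = EGFP signal decrease of at least 30% at 10 µM or well 3 SD below plate mean, unless failing retest; inactive = the rest, including hits failing retest or dose response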
NR3A LBD binder: NR3A (human) ligand-binding domain modulation; NR3A LBD differential scanning fluorimetry, Tm shift; 0% = protein alone, 100% = glycine-bound protein; Tm shift relative to glycine control, % at 25 µM; hit rate 2.5% among 340,000;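 active = melting temperature shift of at least 10% of the positive control shift, at one fixed dose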
beta cell repl: inducers of beta-cell replication in MIN6 cells; MIN6 cells proliferation, ATPlite luminescence, 48 h; cells starved in 0.2% serum; 100% = growth in 10% serum; proliferation, % at 10 µM; hit rate 0.29% among 330,000;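 active = compounds whose signal lies at least 3.5 SD above the mean of all wells on their plate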
MPTP inh: inhibitors of mitochondrial permeability transition pore | isolated mouse mitochondria, Ca2+ swelling absorbance, 30 min | inhibition, % at 10 µM | hit rate 1.4% among 360,000;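 active = inhibition of 50% or more, scaled per plate between neutral and stimulator controls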
FAS-TE conf: confirmation of human fatty acid synthase thioesterase inhibitors. shares compounds with FAS TE block. recombinant FAS-TE, OMFH fluorogenic substrate, fluorescence. inhibition, % at 15 µM. hit rate 45% among 2,300. AID 624325;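 active = compounds inhibiting the enzyme by at least 50% at 15 µM in any one of the replicates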
Of the large screens only hits and unclear results are named; the others gave an inactive call (follow-up assays come after a bar, where shown).

O=C(/C=C/c1cc([N+](=O)[O-])ccc1OC(F)F)Nc1cccc2ccccc12	FAS TE block 63, NR3A LBD binder 13 | FAS-TE conf 48
COc1cc(NC(=O)c2cc3nc(-c4ccccc4)cc(-c4ccccc4)n3n2)cc(OC)c1OC	FAS TE block 51.5 | FAS-TE conf inactive
COc1ccc(NC(=O)CN2CCN(c3nc(-c4ccc(F)cc4)cs3)CC2)c(OC)c1	FAS TE block 54 | FAS-TE conf inactive
CCOC(=O)c1c(NC(=O)CSc2nnc(-c3ccco3)o2)sc(C(C)=O)c1C	none
CCCS(=O)(=O)NC(=O)C1(C)CCN(C(=O)c2ccc3ccccc3n2)C1 (stereo not given)	none (no result: pCIP destab, NR3A LBD binder, beta cell repl)
O=C(Nc1nnc(SCc2ccc(Cl)cc2)s1)c1cnccn1	none
COc1ccc(S(=O)(=O)NC(=O)C2(C)CCN2C(=O)c2c(C)noc2C)cc1 (stereo not given)	none (no result: pCIP destab, NR3A LBD binder, beta cell repl)
CC1CCN(c2nc(Cl)nc(Nc3ccc([N+](=O)[O-])cc3)n2)CC1	FAS TE block 54 | FAS-TE conf inactive
O=C1C(=Cc2cn(-c3ccccc3)nc2-c2ccc(OCc3ccccc3)cc2)SC(=S)N1CCS(=O)(=O)O	FAS TE block 71 (no result: pCIP destab, NR3A LBD binder, beta cell repl) | FAS-TE conf inactive
CCOC(=O)[C@@H](NC(=O)CC[C@H]1O[C@@H](n2cc(C)c(=O)[nH]c2=O)C[C@@H]1O)C(C)C	none (no result: pCIP destab, NR3A LBD binder, beta cell repl)
COC(=O)c1nc(-c2ccc(C)cc2)[nH]c1C(C)(C)C	none (no result: pCIP destab, NR3A LBD binder, beta cell repl)
Clc1ccccc1CNCc1ccc2c(c1)OCO2	none (no result: pCIP destab, NR3A LBD binder, beta cell repl)
Oc1ccc(C[C@@H](CN2CCC[C@@H]2CN2C(=S)NC[C@@H]2Cc2ccccc2)N2C[C@H](Cc3ccccc3)N(CCc3ccccc3)C2=S)cc1	none (no result: pCIP destab, NR3A LBD binder, beta cell repl)
COc1ccc(NC(=S)N2CCN(c3ccc4c(c3)C3CCN(C(=O)OCc5ccccc5)C4C3)CC2)c(OC)c1 (stereo not given)	FAS TE block 57 (no result: pCIP destab, NR3A LBD binder, beta cell repl) | FAS-TE conf inactive
O=C(COC(=O)c1cc([N+](=O)[O-])ccc1N1CCOCC1)c1ccc(OC(F)F)cc1OC(F)F	none (no result: pCIP destab)
CCOC1=C2CN(S(=O)(=O)c3ccc(C)cc3)[C@@H](c3ccccc3)C[C@H]2[C@H]2C(=O)N(c3ccccc3)C(=O)[C@H]2C1	FAS TE block 69 (no result: pCIP destab, NR3A LBD binder, beta cell repl) | FAS-TE conf inactive
Cc1cc(C)cc(NC(=O)N2CCN(S(C)(=O)=O)CC2)c1	none
O=c1oc(-c2ccc(Cl)cc2[N+](=O)[O-])nc2ccccc12	FAS TE block 62 (no result: pCIP destab, NR3A LBD binder, beta cell repl) | FAS-TE conf inactive
Cc1nn(C)cc1C(C(=O)NC1CCCCC1)N(C(=O)Cc1cccs1)c1ccc(C(C)C)cc1 (stereo not given)	FAS TE block 60.9 | FAS-TE conf 59.3
CCCNC(=O)C1(C)CCN1C(=O)c1ccc(C(C)(C)C)cc1 (stereo not given)	none (no result: pCIP destab, NR3A LBD binder, beta cell repl)
Cc1cc(NC(=O)c2nn(C)c(C)c2Br)no1	none
O=C(CN1CCSC1=NCc1ccccc1)c1ccc(Cl)c(Cl)c1	FAS TE block 54 | FAS-TE conf inactive
Cn1c(SCc2cccc(Cl)c2)nc(C(F)(F)F)cc1=O	FAS TE block 63 | FAS-TE conf 62
O=C(NC12CC3CC(CC(C3)C1)C2)c1cc([N+](=O)[O-])ccc1N1CCOCC1	FAS TE block 51.2, NR3A LBD binder 13.4 | FAS-TE conf 38.6
COc1ccc(NC(=S)Nc2ccc(Oc3ccccc3)cc2)cc1	none
CC(C)CN1CCC1(C)C(=O)Nc1cccc(C#N)c1 (stereo not given)	none (no result: pCIP destab, NR3A LBD binder, beta cell repl)
C[C@@]12C(=O)N(c3ccc(Br)cc3)C(=O)N1[C@@H]1c3ccccc3OC[C@@H]1[C@H]2c1ccccc1	FAS TE block 61 (no result: pCIP destab) | FAS-TE conf inactive
COc1ccc(CCN2CC(C(=O)NCc3cnn(C(C)C)c3)CCC2=O)cc1 (stereo not given)	none
COc1ccc(C(C)(O)c2nc(-c3ccc4ccccc4c3)cs2)cc1 (stereo not given)	none (no result: pCIP destab, NR3A LBD binder, beta cell repl)
O=C(Cn1cc(C(=O)C2CC2)c2ccccc21)NCc1ccc2c(c1)OCO2	FAS TE block 59 | FAS-TE conf 55
Cc1c(C(=O)/C=C/c2ccccc2F)c2cc(O)ccc2n1C	none (no result: pCIP destab, NR3A LBD binder, beta cell repl)
Cc1ccc(NC(=O)CCNS(=O)(=O)c2cc(Br)cnc2N)cc1Cl	FAS TE block 63.1, NR3A LBD binder 29.5 | FAS-TE conf 43.5
